# Assay results published in PMC7862700, “An all-to-all approach to the identification of sequence-specific readers for epigenetic DNA modifications on cytosine”.
# How the values were obtained:
# Assay in all cases: DAPPL (digital affinity profiling via proximity ligation, sequencing); 10 mM Tris-HCl pH 7.5, 50 mM NaCl, 1 mM DTT, 4% glycerol, room temperature, 30 min; GST-TFs on glutathione beads, 16-mer random dsDNA library, 0.1% formaldehyde crosslink after washing; high values mean tight binding
# Settings in all cases: protein: recombinant; tags: N-terminal GST; dsDNA, one strand shown
# FLI1 = target: T1, FLI1 (Homo sapiens, UniProt Q01543 1-452)
# T1 sequence: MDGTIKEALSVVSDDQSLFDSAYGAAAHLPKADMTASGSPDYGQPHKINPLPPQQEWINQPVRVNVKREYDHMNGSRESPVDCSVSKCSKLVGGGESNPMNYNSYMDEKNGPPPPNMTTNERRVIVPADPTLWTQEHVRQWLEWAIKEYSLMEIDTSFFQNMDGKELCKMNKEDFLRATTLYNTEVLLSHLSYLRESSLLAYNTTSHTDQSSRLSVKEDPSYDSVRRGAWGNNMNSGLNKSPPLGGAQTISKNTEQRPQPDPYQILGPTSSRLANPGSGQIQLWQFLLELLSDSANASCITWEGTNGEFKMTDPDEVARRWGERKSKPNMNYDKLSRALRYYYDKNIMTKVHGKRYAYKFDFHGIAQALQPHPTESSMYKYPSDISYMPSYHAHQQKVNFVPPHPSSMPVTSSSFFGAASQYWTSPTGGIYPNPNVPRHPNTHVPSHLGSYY
# Summary of the method: (§1)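 Pools were built from human transcription factors expressed in yeast as GST fusions, captured on glutathione beads and DNA-barcoded, along with a tag-only sample. Incubation with 200 nmole of a 16-mer random double-stranded DNA library lasted 30 min at room temperature in Tris/NaCl/DTT/glycerol buffer, and was followed by washing, 0.1% formaldehyde crosslinking, proximity ligation, PCR amplification and Illumina NextSeq500 sequencing. Binding signal is the quotient of each hexamer's read frequency for a factor and its frequency for the tag-only sample.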
# ELK1 = target: T2, ELK1 (Homo sapiens, UniProt P19419 1-428)
# T2 sequence: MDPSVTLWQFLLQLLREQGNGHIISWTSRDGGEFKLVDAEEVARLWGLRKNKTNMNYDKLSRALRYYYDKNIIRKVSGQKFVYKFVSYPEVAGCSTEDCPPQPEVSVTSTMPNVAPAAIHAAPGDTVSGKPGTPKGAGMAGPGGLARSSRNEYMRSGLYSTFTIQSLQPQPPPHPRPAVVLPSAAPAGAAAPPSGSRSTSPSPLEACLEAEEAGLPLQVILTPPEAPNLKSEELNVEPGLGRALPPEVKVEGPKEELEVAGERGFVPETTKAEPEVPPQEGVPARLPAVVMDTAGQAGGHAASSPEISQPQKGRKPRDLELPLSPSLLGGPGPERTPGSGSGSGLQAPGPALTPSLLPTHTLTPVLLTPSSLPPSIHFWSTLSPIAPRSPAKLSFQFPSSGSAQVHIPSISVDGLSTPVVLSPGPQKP
# Summary of the method: as §1
# GABPA = target: T3, GABPA (Homo sapiens, UniProt Q06546 1-454)
# T3 sequence: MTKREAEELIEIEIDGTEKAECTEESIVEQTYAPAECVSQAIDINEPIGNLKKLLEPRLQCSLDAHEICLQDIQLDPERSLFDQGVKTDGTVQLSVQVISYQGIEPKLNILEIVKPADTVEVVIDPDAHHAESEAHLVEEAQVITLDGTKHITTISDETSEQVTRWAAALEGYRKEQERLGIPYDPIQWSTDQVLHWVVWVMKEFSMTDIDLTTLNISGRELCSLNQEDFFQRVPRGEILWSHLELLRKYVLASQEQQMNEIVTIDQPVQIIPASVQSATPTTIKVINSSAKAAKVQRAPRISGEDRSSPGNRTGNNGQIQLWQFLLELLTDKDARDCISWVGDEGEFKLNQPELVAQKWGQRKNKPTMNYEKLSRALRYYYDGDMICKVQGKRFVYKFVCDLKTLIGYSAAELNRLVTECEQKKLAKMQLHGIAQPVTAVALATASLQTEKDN
# Summary of the method: as §1
# ERG = target: T4, ERG (Homo sapiens, UniProt P11308 1-479)
# T4 sequence: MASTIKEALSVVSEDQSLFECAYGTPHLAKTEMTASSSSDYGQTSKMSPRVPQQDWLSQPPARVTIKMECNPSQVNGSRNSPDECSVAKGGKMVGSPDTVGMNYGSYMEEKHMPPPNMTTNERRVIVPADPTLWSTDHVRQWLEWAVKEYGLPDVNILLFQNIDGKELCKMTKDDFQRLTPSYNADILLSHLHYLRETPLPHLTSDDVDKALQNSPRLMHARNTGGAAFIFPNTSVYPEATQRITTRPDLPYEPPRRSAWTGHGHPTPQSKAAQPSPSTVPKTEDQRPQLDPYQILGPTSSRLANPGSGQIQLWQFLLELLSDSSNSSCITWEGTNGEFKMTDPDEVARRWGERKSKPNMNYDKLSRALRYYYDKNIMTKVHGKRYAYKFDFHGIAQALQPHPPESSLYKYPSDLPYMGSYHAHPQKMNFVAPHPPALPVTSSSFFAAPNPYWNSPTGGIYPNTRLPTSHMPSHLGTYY
# Summary of the method: as §1
# ELF1 = ELF1 (Homo sapiens, UniProt P32519 1-619)
# Sequence of ELF1 (P32519 whole entry): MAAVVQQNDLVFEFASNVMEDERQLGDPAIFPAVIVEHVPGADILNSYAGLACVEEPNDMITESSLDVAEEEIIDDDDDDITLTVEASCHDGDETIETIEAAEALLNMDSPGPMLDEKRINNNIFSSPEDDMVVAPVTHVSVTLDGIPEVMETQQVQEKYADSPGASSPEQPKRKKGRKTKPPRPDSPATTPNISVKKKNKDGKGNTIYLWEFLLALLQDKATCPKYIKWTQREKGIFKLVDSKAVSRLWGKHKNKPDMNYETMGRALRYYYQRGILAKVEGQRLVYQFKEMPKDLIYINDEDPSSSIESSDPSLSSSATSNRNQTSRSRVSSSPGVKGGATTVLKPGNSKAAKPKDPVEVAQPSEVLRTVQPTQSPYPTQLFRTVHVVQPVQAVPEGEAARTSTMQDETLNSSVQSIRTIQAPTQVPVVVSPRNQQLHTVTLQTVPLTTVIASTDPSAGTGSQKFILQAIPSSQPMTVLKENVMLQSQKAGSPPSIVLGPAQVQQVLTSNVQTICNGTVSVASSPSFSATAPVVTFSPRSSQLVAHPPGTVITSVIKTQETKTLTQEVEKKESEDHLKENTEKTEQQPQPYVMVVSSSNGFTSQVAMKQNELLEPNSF
# Summary of the method: as §1
# EHF = target: T5, EHF (Homo sapiens, UniProt Q9NZC4 1-300)
# T5 sequence: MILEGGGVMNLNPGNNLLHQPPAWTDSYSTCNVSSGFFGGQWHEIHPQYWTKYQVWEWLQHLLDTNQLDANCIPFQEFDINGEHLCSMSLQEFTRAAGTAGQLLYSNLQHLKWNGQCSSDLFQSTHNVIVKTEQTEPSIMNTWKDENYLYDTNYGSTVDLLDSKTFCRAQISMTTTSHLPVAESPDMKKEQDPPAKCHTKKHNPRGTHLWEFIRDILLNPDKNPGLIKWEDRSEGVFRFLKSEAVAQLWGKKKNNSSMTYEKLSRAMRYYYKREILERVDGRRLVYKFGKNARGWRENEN
# Summary of the method: as §1
# SPI1 = SPI1 (Homo sapiens, UniProt P17947 1-270)
# Summary of the method: as §1
# SPIB = SPIB (Homo sapiens, UniProt Q01892 1-262)
# Sequence of SPIB (Q01892 whole entry): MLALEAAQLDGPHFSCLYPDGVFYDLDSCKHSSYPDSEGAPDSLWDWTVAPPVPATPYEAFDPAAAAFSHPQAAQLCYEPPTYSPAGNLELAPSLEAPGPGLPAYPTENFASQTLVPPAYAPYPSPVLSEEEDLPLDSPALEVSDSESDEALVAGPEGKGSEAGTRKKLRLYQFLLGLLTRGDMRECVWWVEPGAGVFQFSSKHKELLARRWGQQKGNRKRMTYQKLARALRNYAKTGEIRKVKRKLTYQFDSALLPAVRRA
# Summary of the method: as §1
# ELK3 = target: T6, ELK3 (Homo sapiens, UniProt P41970 1-407)
# T6 sequence: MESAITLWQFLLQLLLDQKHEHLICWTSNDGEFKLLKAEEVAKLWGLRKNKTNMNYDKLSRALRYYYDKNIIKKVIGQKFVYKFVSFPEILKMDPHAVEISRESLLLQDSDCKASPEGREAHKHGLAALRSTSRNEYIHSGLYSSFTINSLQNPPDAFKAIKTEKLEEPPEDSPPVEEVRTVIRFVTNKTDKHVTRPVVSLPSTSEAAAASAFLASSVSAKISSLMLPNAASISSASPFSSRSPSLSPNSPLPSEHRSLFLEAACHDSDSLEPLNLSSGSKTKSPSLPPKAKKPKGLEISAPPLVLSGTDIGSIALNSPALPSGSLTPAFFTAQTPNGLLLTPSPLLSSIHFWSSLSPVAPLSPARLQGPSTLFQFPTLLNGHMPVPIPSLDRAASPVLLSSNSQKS
# Summary of the method: as §1
Sequence,binding signal (FLI1),binding signal (ELK1),binding signal (GABPA),binding signal (ERG),binding signal (ELF1),binding signal (EHF),binding signal (SPI1),binding signal (SPIB),binding signal (ELK3)
TGCAAA,"1.13 fold enrichment (6-mer frequency, TF over GST control)","1.11 fold enrichment (6-mer frequency, TF over GST control)","1.07 fold enrichment (6-mer frequency, TF over GST control)","1.14 fold enrichment (6-mer frequency, TF over GST control)","1.19 fold enrichment (6-mer frequency, TF over GST control)","1.16 fold enrichment (6-mer frequency, TF over GST control)","1.14 fold enrichment (6-mer frequency, TF over GST control)","1.12 fold enrichment (6-mer frequency, TF over GST control)","1.14 fold enrichment (6-mer frequency, TF over GST control)"
CTCTAA,"1.3 fold enrichment (6-mer frequency, TF over GST control)","1.33 fold enrichment (6-mer frequency, TF over GST control)","1.28 fold enrichment (6-mer frequency, TF over GST control)","1.32 fold enrichment (6-mer frequency, TF over GST control)","1.37 fold enrichment (6-mer frequency, TF over GST control)","1.41 fold enrichment (6-mer frequency, TF over GST control)","1.35 fold enrichment (6-mer frequency, TF over GST control)","1.25 fold enrichment (6-mer frequency, TF over GST control)","1.43 fold enrichment (6-mer frequency, TF over GST control)"
GCATCC,"1.55 fold enrichment (6-mer frequency, TF over GST control)","1.67 fold enrichment (6-mer frequency, TF over GST control)","1.36 fold enrichment (6-mer frequency, TF over GST control)","1.68 fold enrichment (6-mer frequency, TF over GST control)","1.44 fold enrichment (6-mer frequency, TF over GST control)","1.55 fold enrichment (6-mer frequency, TF over GST control)","1.47 fold enrichment (6-mer frequency, TF over GST control)","1.6 fold enrichment (6-mer frequency, TF over GST control)","1.7 fold enrichment (6-mer frequency, TF over GST control)"
AATCCG,"1.53 fold enrichment (6-mer frequency, TF over GST control)","1.62 fold enrichment (6-mer frequency, TF over GST control)","1.44 fold enrichment (6-mer frequency, TF over GST control)","1.84 fold enrichment (6-mer frequency, TF over GST control)","1.5 fold enrichment (6-mer frequency, TF over GST control)","1.55 fold enrichment (6-mer frequency, TF over GST control)","1.59 fold enrichment (6-mer frequency, TF over GST control)","1.68 fold enrichment (6-mer frequency, TF over GST control)","1.5 fold enrichment (6-mer frequency, TF over GST control)"
TGTCCG,"1.47 fold enrichment (6-mer frequency, TF over GST control)","1.42 fold enrichment (6-mer frequency, TF over GST control)","1.48 fold enrichment (6-mer frequency, TF over GST control)","1.58 fold enrichment (6-mer frequency, TF over GST control)","1.41 fold enrichment (6-mer frequency, TF over GST control)","1.42 fold enrichment (6-mer frequency, TF over GST control)","1.2 fold enrichment (6-mer frequency, TF over GST control)","1.56 fold enrichment (6-mer frequency, TF over GST control)","1.39 fold enrichment (6-mer frequency, TF over GST control)"
GTTCAA,"1.07 fold enrichment (6-mer frequency, TF over GST control)","1.18 fold enrichment (6-mer frequency, TF over GST control)","1.17 fold enrichment (6-mer frequency, TF over GST control)","1.14 fold enrichment (6-mer frequency, TF over GST control)","1.16 fold enrichment (6-mer frequency, TF over GST control)","1.18 fold enrichment (6-mer frequency, TF over GST control)","1.19 fold enrichment (6-mer frequency, TF over GST control)","1.19 fold enrichment (6-mer frequency, TF over GST control)","1.13 fold enrichment (6-mer frequency, TF over GST control)"
